The supplement of paper PMC10849652
Of roughly 8,800 targets only a part is listed; those with a hit were picked by preference. About 0.5% of all pairs of compound and target were hits.

Columns and labels:
Experiment in all cases: log2 fold change, soluble protein after heating vs DMSO (PISA); higher = thermal stabilisation; K562 lysate, 10 uM; active = over 0.2 and 3.5 SD of the protein, either way, in both replicates (recomputed)
nilotinib = compound: Cc1cn(-c2cc(NC(=O)c3ccc(C)c(Nc4nccc(-c5cccnc5)n4)c3)cc(C(F)(F)F)c2)cn1 [nilotinib]
How it was run: (§1)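 To prepare the extract, K562 pellets were dounce-homogenised in PBS pH 7.4 with 1 mM MgCl2, giving crude material at 1 mg/mL protein. This was treated with 10 μM compound for 30 min, then heated in aliquots for 3 min over 48°C-58°C before pooling and addition of NP-40 to 0.5% at 4°C. Centrifugation at 21,000xg for 90 min left soluble protein in the supernatant, which TMTpro 16plex LC-MS/MS quantified with equalised channel sums. Results are log-two fold changes in thermal stability compared with solvent controls, from duplicates.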

[1] = compound: Cc1nc(Nc2n[nH]c3c2CN(C(=O)N[C@H](CN(C)C)c2ccccc2)C3(C)C)c2sccc2n1
How it was run: as §1

dasatinib = compound: Cc1nc(Nc2ncc(C(=O)Nc3c(C)cccc3Cl)s2)cc(N2CCN(CCO)CC2)n1 [dasatinib]
How it was run: as §1

[2] = compound: Cc1ncc(-c2ccnc(Nc3ccc(S(C)(=O)=O)cc3)n2)n1C(C)C
How it was run: as §1

[3] = compound: Cn1cc(-c2ccc3c(c2)CCN3C(=O)Cc2cccc(C(F)(F)F)c2)c2c(N)ncnc21
How it was run: as §1

quisinostat = compound: Cn1cc(CNCC2CCN(c3ncc(C(=O)NO)cn3)CC2)c2ccccc21 [quisinostat]
How it was run: as §1

tipifarnib = compound: Cn1cncc1[C@@](N)(c1ccc(Cl)cc1)c1ccc2c(c1)c(-c1cccc(Cl)c1)cc(=O)n2C [tipifarnib]
How it was run: as §1

[4] = compound: NC(=O)Nc1cc(-c2cccc(F)c2)sc1C(=O)N[C@H]1CCCNC1
How it was run: as §1

[5] = compound: NC(=O)c1cnc(N[C@@H]2CCCC[C@@H]2N)nc1Nc1cccc(-n2nccn2)c1
How it was run: as §1

[6] = compound: NC1(c2ccc(-c3nc4ccn5c(=O)[nH]nc5c4cc3-c3ccccc3)cc2)CCC1
How it was run: as §1

[7] = compound: NCC(=O)Nc1ccc(-n2nc(C(F)(F)F)cc2-c2ccc3c(ccc4ccccc43)c2)cc1
How it was run: as §1

vorinostat = compound: O=C(CCCCCCC(=O)Nc1ccccc1)NO [vorinostat]
How it was run: as §1

silmitasertib = compound: O=C(O)c1ccc2c(c1)nc(Nc1cccc(Cl)c1)c1ccncc12 [silmitasertib]
How it was run: as §1

[8] = compound: O=C1NC(=O)C(c2cnc3ccccn23)=C1c1cn2c3c(cc(F)cc13)CN(C(=O)N1CCCCC1)CC2
How it was run: as §1

entospletinib = compound: c1cn2cc(-c3ccc4cn[nH]c4c3)nc(Nc3ccc(N4CCOCC4)cc3)c2n1 [entospletinib]
How it was run: as §1

Measured: log2 fold change

UCHL5 isoform 3 (UniProt Q9Y5K5)
inactive: nilotinib 0.016 | [1] -0.008 | dasatinib 0.01 | [2] 0.001 | [3] 0.006 | quisinostat -0.01 | tipifarnib -0.005 | [4] 0.013 | [5] -0.031 | [6] 0.003 | [7] 0.004 | vorinostat -0.081 | silmitasertib 0 | [8] -0.009 | entospletinib -0.003

UFSP2 (UniProt Q9NUQ7)
inactive: nilotinib -0.004 | [1] -0.015 | dasatinib 0.007 | [2] -0.038 | [3] -0.002 | quisinostat 0.004 | tipifarnib -0.001 | [4] 0.016 | [5] 0.002 | [6] -0.035 | [7] -0.029 | silmitasertib 0.001 | [8] -0.021 | entospletinib -0.012
active: vorinostat 0.342

TMPO (UniProt P42166)
Chain of UniProt P42166 (P42166 whole entry, looked up): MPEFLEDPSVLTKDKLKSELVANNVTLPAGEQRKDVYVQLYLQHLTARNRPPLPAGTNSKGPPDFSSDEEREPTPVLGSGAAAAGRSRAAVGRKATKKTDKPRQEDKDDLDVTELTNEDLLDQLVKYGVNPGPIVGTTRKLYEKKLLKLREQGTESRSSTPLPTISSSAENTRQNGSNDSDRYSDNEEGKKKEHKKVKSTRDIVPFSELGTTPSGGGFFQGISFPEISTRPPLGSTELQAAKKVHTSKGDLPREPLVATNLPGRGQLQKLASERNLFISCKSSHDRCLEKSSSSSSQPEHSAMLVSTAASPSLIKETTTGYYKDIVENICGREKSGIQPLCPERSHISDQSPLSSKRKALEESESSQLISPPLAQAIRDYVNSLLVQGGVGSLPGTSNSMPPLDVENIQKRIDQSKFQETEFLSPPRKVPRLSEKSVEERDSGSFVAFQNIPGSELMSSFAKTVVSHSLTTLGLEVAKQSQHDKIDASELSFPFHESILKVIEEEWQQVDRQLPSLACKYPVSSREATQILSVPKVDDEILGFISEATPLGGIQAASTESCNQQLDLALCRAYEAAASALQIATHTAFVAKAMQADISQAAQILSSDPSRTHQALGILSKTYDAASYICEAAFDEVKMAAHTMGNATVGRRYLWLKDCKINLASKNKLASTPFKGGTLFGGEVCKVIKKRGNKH
inactive: nilotinib 0.05 | [1] -0.178 | dasatinib -0.069 | [2] -0.036 | [3] 0.029 | quisinostat -0.041 | tipifarnib -0.018 | [4] 0.035 | [5] 0.031 | [6] -0.006 | [7] 0.037 | silmitasertib -0.057 | [8] 0.009 | entospletinib -0.029
active: vorinostat -0.569

UBAP2 (UniProt Q5T6F2)
inactive: nilotinib -0.093 | [1] 0.008 | dasatinib -0.042 | [2] 0.021 | [3] -0.023 | quisinostat -0.008 | tipifarnib -0.073 | [4] 0.019 | [5] 0.016 | [6] 0.029 | [7] 0.031 | vorinostat 0.03 | silmitasertib -0.007 | [8] 0 | entospletinib -0.013

TMEM87B (UniProt Q96K49)
inactive: nilotinib 0.008 | [1] 0.086 | dasatinib -0.006 | [2] -0.02 | [3] 0.023 | quisinostat -0.012 | tipifarnib -0.011 | [4] -0.016 | [5] -0.019 | [6] -0.048 | [7] -0.024 | vorinostat 0.018 | silmitasertib 0.026 | [8] -0.037 | entospletinib -0.097

TSPAN13 (UniProt O95857)
Chain of UniProt O95857 (O95857 whole entry, looked up): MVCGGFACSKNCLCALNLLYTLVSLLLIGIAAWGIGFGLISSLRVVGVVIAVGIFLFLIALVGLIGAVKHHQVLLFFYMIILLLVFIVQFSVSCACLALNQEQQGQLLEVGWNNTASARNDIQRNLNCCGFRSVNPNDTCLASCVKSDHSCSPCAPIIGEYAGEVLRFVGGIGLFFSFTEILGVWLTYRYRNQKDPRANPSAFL
inactive: nilotinib -0.067 | [1] 0.02 | dasatinib -0.054 | [2] 0.121 | [3] -0.35 | quisinostat 0.034 | tipifarnib -0.032 | [4] -0.126 | [5] 0.035 | [6] 0.132 | [7] -0.024 | vorinostat 0.104 | silmitasertib -0.008 | [8] 0.008 | entospletinib -0.015

TPM1 isoform 4 (UniProt P09493)
Chain of UniProt P09493 (P09493 whole entry, looked up): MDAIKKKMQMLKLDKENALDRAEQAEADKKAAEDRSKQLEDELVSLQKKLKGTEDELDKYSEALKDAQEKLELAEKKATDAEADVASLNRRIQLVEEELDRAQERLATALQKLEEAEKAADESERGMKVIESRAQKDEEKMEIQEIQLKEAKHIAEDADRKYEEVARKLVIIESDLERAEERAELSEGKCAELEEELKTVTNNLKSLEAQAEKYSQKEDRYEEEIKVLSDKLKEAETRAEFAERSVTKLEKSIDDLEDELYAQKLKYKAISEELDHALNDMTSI
inactive: nilotinib 0.02 | [1] 0 | dasatinib 0.004 | [2] -0.031 | [3] 0.004 | quisinostat 0.023 | tipifarnib -0.008 | [4] -0.016 | [5] -0.018 | [6] -0.019 | [7] -0.053 | vorinostat 0.052 | silmitasertib -0.03 | [8] -0.041 | entospletinib 0.006

TRA2A (UniProt Q13595)
inactive: nilotinib 0.098 | [1] -0.041 | dasatinib -0.08 | [2] -0.124 | [3] 0.077 | quisinostat -0.213 | tipifarnib -0.114 | [4] -0.206 | [5] 0 | [6] -0.062 | [7] 0.009 | silmitasertib -0.151 | [8] 0.005 | entospletinib -0.102
active: vorinostat 0.568

TRAPPC9 isoform 2 (UniProt Q96Q05)
Chain of UniProt Q96Q05 (Q96Q05 whole entry, looked up): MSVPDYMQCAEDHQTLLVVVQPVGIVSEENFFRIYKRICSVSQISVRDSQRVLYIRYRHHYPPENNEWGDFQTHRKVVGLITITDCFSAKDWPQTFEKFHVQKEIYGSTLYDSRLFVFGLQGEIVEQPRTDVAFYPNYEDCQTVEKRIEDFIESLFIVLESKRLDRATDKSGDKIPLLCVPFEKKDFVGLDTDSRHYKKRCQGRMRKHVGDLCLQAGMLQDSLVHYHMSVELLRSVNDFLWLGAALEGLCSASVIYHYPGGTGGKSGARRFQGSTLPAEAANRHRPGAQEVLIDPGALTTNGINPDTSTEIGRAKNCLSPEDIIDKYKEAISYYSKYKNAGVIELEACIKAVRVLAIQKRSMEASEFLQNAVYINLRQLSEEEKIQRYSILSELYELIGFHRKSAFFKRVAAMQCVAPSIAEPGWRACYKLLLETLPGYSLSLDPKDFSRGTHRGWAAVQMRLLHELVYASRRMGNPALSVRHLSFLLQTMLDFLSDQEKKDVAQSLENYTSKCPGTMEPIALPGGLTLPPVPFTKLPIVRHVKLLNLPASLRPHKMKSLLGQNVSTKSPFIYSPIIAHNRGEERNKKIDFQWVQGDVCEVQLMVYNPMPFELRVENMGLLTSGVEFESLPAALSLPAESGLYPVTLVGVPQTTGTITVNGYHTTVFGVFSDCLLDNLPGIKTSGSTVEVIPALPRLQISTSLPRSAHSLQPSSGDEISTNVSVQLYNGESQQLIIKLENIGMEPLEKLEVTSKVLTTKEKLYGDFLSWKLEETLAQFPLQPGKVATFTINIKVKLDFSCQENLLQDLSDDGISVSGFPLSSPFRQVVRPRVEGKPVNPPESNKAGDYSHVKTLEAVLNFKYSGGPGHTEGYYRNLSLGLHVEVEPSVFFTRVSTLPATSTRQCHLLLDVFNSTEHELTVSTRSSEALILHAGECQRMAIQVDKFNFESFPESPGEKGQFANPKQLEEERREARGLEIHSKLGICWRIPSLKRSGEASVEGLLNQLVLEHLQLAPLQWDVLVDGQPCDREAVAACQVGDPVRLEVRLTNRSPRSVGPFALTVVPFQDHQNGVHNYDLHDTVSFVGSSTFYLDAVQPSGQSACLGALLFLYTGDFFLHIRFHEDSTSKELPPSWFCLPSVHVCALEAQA
active: vorinostat -0.375
inactive: nilotinib 0.034 | [1] 0.005 | dasatinib -0.051 | [2] -0.011 | [3] 0.068 | quisinostat -0.07 | tipifarnib 0.026 | [4] 0 | [5] -0.011 | [6] -0.073 | [7] 0.005 | silmitasertib 0.046 | [8] 0 | entospletinib -0.049

TEX30 (UniProt Q5JUR7)
Chain of UniProt Q5JUR7 (Q5JUR7 whole entry, looked up): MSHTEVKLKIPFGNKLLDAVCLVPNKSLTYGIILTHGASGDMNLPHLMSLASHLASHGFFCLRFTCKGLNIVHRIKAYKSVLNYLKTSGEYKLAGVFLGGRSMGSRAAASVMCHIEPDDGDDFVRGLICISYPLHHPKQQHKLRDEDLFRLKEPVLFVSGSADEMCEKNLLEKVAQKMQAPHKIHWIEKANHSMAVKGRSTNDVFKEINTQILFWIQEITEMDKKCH
inactive: nilotinib -0.036 | [1] 0.072 | dasatinib -0.109 | [2] 0.003 | [3] -0.004 | quisinostat 0.007 | tipifarnib 0 | [4] 0.046 | [5] -0.017 | [6] -0.052 | [7] 0.035 | silmitasertib 0.041 | [8] -0.006 | entospletinib 0.001
active: vorinostat -0.534

TCAF2 (UniProt A6NFQ2)
inactive: nilotinib 0.051 | [1] 0.004 | dasatinib 0.001 | [2] 0.05 | [3] 0.042 | quisinostat -0.061 | tipifarnib -0.037 | [4] 0.047 | [5] 0.041 | [6] -0.011 | [7] 0.019 | silmitasertib 0 | [8] 0 | entospletinib -0.01
active: vorinostat -0.27

TMEM87A (UniProt Q8NBN3)
Chain of UniProt Q8NBN3 (Q8NBN3 whole entry, looked up): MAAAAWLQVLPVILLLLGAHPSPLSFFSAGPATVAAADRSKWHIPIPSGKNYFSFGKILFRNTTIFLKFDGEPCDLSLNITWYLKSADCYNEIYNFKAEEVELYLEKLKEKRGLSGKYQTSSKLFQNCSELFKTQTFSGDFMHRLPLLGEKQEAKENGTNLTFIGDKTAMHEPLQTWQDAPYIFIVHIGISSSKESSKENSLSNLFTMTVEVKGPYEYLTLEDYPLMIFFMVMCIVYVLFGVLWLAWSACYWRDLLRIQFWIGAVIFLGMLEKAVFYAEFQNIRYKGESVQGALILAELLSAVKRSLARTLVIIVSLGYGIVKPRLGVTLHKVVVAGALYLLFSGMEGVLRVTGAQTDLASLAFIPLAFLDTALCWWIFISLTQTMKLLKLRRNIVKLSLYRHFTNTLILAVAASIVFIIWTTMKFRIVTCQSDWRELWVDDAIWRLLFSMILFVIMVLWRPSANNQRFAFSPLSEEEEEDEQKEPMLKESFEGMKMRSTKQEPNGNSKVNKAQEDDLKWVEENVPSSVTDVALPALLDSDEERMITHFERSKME
inactive: nilotinib -0.009 | [1] 0.055 | dasatinib -0.007 | [2] 0.027 | [3] 0.03 | quisinostat -0.021 | tipifarnib 0.024 | [4] 0.003 | [5] 0.03 | [6] 0.017 | [7] 0.001 | vorinostat 0.074 | silmitasertib 0.007 | [8] -0.013 | entospletinib 0.029

TPST2 (UniProt O60704)
Chain of UniProt O60704 (O60704 whole entry, looked up): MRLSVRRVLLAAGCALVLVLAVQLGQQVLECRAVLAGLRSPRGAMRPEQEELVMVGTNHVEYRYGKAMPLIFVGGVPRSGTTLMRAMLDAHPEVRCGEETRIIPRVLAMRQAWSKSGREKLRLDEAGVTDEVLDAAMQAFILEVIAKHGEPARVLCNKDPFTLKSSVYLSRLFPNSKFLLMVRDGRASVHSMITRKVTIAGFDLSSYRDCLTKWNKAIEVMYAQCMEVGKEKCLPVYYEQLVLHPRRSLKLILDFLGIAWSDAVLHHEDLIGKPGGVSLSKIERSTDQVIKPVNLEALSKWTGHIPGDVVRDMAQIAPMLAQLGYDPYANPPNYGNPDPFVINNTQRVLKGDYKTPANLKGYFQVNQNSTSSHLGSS
inactive: nilotinib -0.02 | [1] -0.03 | dasatinib -0.007 | [2] 0.016 | [3] 0.008 | quisinostat -0.076 | tipifarnib -0.058 | [4] 0.064 | [5] -0.064 | [6] -0.087 | [7] 0.045 | vorinostat 0.132 | silmitasertib -0.03 | [8] -0.048 | entospletinib 0.016

UBE2H (UniProt P62256)
Chain of UniProt P62256 (P62256 whole entry, looked up): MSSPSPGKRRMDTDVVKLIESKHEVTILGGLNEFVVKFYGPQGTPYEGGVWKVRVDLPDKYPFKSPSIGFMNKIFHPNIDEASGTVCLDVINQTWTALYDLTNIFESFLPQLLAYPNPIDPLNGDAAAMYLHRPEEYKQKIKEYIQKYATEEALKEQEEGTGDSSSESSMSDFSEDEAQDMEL
inactive: nilotinib -0.021 | [1] -0.041 | dasatinib 0.046 | [2] 0.02 | [3] 0.021 | quisinostat -0.015 | tipifarnib -0.049 | [4] 0.014 | [5] 0.005 | [6] -0.041 | [7] 0.023 | vorinostat 0.093 | silmitasertib -0.003 | [8] -0.003 | entospletinib -0.012

TUBGCP4 (UniProt Q9UGJ1)
Chain of UniProt Q9UGJ1 (Q9UGJ1 whole entry, looked up): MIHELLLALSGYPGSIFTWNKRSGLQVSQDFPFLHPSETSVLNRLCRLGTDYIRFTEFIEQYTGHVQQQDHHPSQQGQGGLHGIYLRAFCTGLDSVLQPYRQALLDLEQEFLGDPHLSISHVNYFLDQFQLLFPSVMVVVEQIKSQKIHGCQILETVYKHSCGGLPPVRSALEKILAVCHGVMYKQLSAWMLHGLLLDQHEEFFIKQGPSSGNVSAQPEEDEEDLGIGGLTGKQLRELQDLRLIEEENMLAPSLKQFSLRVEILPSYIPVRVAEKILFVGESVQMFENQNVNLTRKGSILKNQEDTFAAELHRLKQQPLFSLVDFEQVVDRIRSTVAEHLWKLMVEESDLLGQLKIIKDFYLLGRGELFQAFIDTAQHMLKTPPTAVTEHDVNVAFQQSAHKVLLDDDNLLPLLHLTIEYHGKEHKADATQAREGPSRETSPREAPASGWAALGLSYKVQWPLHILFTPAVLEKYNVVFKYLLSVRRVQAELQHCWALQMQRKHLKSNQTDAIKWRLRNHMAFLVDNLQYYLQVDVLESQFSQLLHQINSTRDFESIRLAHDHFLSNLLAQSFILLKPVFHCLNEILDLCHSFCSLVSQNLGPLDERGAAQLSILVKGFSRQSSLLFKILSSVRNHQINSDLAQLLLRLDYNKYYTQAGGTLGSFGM
inactive: nilotinib -0.028 | [1] 0.008 | dasatinib -0.046 | [2] 0.001 | [3] 0.018 | quisinostat -0.027 | tipifarnib 0.008 | [4] 0.069 | [5] 0.034 | [6] 0.01 | [7] -0.11 | silmitasertib 0.003 | [8] 0.02 | entospletinib 0.038
active: vorinostat -0.219

TYW3 (UniProt Q6IPR3)
inactive: nilotinib -0.033 | [1] 0.017 | dasatinib -0.006 | [2] 0.035 | [3] 0.027 | quisinostat -0.126 | tipifarnib -0.018 | [4] -0.014 | [5] 0.046 | [6] 0.017 | [7] 0.036 | silmitasertib 0 | [8] -0.042 | entospletinib -0.001
active: vorinostat -0.694

TCF12 isoform 3 (UniProt Q99081)
inactive: nilotinib -0.031 | [1] 0.016 | dasatinib 0 | [2] 0.052 | [3] -0.022 | quisinostat 0.02 | tipifarnib -0.022 | [4] -0.011 | [5] -0.032 | [6] -0.043 | [7] -0.016 | silmitasertib -0.024 | [8] -0.004 | entospletinib 0.006
active: vorinostat -0.263

TRAF2 isoform 2 (UniProt Q12933)
active: vorinostat -0.269
inactive: nilotinib -0.02 | [1] 0.008 | dasatinib -0.024 | [2] 0.042 | [3] 0.01 | quisinostat -0.024 | tipifarnib 0.005 | [4] -0.016 | [5] 0.001 | [6] -0.016 | [7] 0.014 | silmitasertib 0.024 | [8] 0.031 | entospletinib 0.005

TDRD3 isoform 3 (UniProt Q9H7E2)
Chain of UniProt Q9H7E2 (Q9H7E2 whole entry, looked up): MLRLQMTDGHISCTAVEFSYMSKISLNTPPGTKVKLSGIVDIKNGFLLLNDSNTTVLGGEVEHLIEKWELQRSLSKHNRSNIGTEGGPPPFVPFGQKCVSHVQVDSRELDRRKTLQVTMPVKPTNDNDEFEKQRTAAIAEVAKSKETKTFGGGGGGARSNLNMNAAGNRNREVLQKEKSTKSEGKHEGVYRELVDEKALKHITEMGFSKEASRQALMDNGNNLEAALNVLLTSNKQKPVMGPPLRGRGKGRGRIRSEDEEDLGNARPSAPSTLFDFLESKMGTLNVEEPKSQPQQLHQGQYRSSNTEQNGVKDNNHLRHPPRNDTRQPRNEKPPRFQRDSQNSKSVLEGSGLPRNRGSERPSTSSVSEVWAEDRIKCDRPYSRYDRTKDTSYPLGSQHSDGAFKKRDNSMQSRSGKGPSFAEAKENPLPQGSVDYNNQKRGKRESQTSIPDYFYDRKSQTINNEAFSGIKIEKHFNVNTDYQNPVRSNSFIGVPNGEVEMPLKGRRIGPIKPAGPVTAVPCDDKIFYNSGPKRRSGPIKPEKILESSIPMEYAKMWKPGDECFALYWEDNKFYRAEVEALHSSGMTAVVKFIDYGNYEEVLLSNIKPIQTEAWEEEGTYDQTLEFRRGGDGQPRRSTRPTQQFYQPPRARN
inactive: nilotinib 0.261 | [1] -0.04 | dasatinib 0.033 | [2] 0.17 | [3] 0.01 | quisinostat -0.023 | tipifarnib -0.152 | [4] 0.042 | [5] 0.014 | [6] 0.064 | [7] 0.23 | vorinostat -0.016 | silmitasertib -0.03 | [8] 0.008 | entospletinib -0.041
